The values that follow come from PubChem BioAssay (NCI).

Common to all, as to test: NCI-60 one-dose screen, 48 h (100 = growth as untreated, 0 = no growth, -100 = all killed)
Common to all, as to conditions: 10 µM unless noted

Assay [1] relates to NCI-H23 lung.
The test system of assay [2] is NCI-H226 lung.
For assay [3], the system named is NCI-H322M lung.
Assay [4] relates to HOP-62 NSCLC.
Assay [5] relates to NCI-H460 lung.
Assay [6] has as its system NCI-H522 lung.
Assay [7] deals with A549/ATCC NSCLC.
Assay [8] relates to 786-0 renal.
Assay [9] relates to COLO 205 colon.
In assay [10] the test system is DU-145 prostate.
For assay [11], the system named is K-562 leukemia.
Assay [12] relates to MDA-MB-231 breast.
In assay [13] the test system is RXF 393 renal.
Assay [14] concerns SF-268 CNS.
Assay [15] concerns SF-295 CNS.
Assay [16] has as its system SF-539 CNS.
Assay [17] has as its system UACC-257 melanoma.
The test system of assay [18] is M14 melanoma.
Assay [19] has as its system MALME-3M melanoma.

Compounds without any hit were thinned out: in the full panel of roughly 83,000, 20% have a hit.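 48-hour exposure, single concentration, 96-well plates; percent growth endpoint where 0 means no net growth. Active: below 10.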 Values without a mark were called inactive. Activity calls are given as the source filed them.

For `CCCCNc1ccc(-c2ccc(NCCCC)cc2)cc1`, the growth is 65.5% in assay [1]; 73.4% in assay [2]; 95.9% in assay [3]; 91.2% in [4]; 65.8% in [5]; 46.2% in assay [6]. For the same molecule, the growth in assay [7] was 61.6%; in [8], 58.9%; in assay [9] it was 111%; in assay [10] it was 83.1%; in assay [11], 46.7%; in [12] it was 84.1%. Also, the growth in assay [13] was 79.7%; in assay [14], 70%; in assay [15], 57.4%; in assay [16], 49.5%; in assay [17], 70.7%; in [18] it was 71.7%.
For the molecule `C/C(=N\O)c1ccccn1`, the growth is 104% in assay [1]; 98% in assay [2]; 101% in assay [3]; 102% in assay [4]; 103% in [5]; 83.2% in assay [6]. Further, the growth in assay [7] was 91.2%; in assay [8], 101%; in [9] it was 108%; in assay [10], 106%; in assay [11], 106%; in assay [19] it was 108%. The growth in [12] is 101%; in assay [13], 108%; in assay [14], 96.8%; in [15], 102%; in assay [16], 103%; in assay [17] it was 86.3%. Moreover, the growth in [18] is 105%.
Take `COC(=O)c1cccc([N+](=O)[O-])c1`: the growth in [1] is 96.3%; in assay [2], 103%; in assay [3], 103%; in [4], 79.4%; in [5], 108%; in assay [6] it was 101%. In addition, the growth was 94.9% in assay [7]; 104% in assay [8]; 112% in assay [9]; 105% in assay [10]; 120% in [11]; 102% in assay [19]. Besides, the growth in assay [13] is 108%; in assay [14] it was 102%; in [15] it was 105%; in assay [16], 98.5%; in [17], 95.5%; in assay [18], 105%.
Consider `COc1ccc(Nc2cc(Cl)ccc2C(=O)O)cn1`, for which the growth in [1] was 102%; in [2] it was 103%; in assay [3], 128%; in [4], 111%; in assay [5], 113%; in [6], 100%. Further, the growth in assay [7] is 103%; in assay [8], 111%; in assay [9] it was 103%; in assay [10], 110%; in [11], 100%; in assay [19], 157%. The growth in assay [12] was 109%; in [13], 126%; in assay [14], 103%; in assay [15] it was 138%; in assay [16] it was 105%; in assay [17], 40.3%. The growth in [18] is 102%.
Consider `CC(CCC#N)(CCC#N)C(=O)c1ccccc1`, for which the growth was 109% in [1]; 107% in assay [2]; 112% in assay [3]; 107% in assay [4]; 104% in assay [5]; 88.1% in assay [6]. For the same molecule, the growth in [7] was 97.1%; in assay [8], 110%; in [9], 117%; in assay [10], 106%; in assay [11] it was 104%; in assay [19] it was 114%. The growth was 109% in assay [12]; 98.6% in [13]; 112% in assay [14]; 113% in assay [15]; 115% in [16]; 106% in [17]. In [18], the growth is 115%.
With `N=C(N)c1nn(C2OC(CO)C(O)C2O)c2nc[nH]c(=O)c12` (stereo unspecified), the growth in assay [1] is -34.1% (active); in assay [2] it was 13.5%; in assay [3] it was 6.64% (active); in [4], -12% (active); in [5], 2.95% (active); in assay [6], 11.5%. Besides, the growth in assay [7] is 19.1%; in assay [8] it was -2.36% (active); in assay [9] it was -11.5% (active); in assay [10] it was -49.1% (active); in assay [11], -5.78% (active); in assay [19], -39.9% (active). Further, the growth in assay [12] is -15.3% (active); in assay [14] it was -7.38% (active); in [15], 8.51% (active); in assay [16], -43.8% (active); in assay [17], 3.08% (active); in [18] it was -54.8% (active).
For the molecule `Nc1ccn(C2CC(N)C(CO)O2)c(=O)n1` (stereo unspecified), the growth in [1] is 80.1%; in assay [2], 85.1%; in assay [3], 96.6%; in [4] it was 69.1%; in assay [5] it was 34.5%; in assay [6] it was 77.9%. Moreover, the growth in [7] was 75.6%; in assay [8] it was 94.1%; in [9], 97.7%; in assay [10], 51.2%; in assay [11] it was 83.9%; in assay [19], 79.2%. Further, the growth in assay [12] is 94.4%; in assay [13], 128%; in [14] it was 102%; in [15], 82.4%; in assay [16], 76.3%; in assay [17] it was 96%. The growth in assay [18] was 66.2%.
With `CC(CC(CCC(=O)O)(c1ccccc1)c1ccccc1)N(C)C` (stereo unspecified), the growth is 98.8% in assay [1]; 95.3% in assay [2]; 95.9% in assay [3]; 96.6% in assay [4]; 107% in assay [5]; 105% in [6]. For the same molecule, the growth in assay [7] was 89.8%; in [8], 98.5%; in assay [9], 104%; in assay [10], 115%; in [11], 103%; in assay [19], 109%. The growth is 105% in assay [13]; 102% in assay [14]; 93% in assay [15]; 95.1% in assay [16]; 88.9% in assay [17]; 95% in [18].
Turning to `O=[N+]([O-])c1ccc(-c2nc(N(CCO)CCO)c3ccccc3n2)o1`, the growth in [1] was -64.9% (active); in assay [2], -24.7% (active); in [3] it was -31% (active); in assay [4] it was -20.7% (active); in assay [5] it was -41.6% (active); in assay [6], -54% (active). In addition, the growth is -0.496% (active) in assay [7]; -40.4% (active) in assay [8]; -87.1% (active) in [9]; -22.8% (active) in [10]; 4.2% (active) in [11]; -74.5% (active) in assay [19]. In addition, the growth in [12] is -6.61% (active); in [13], -87.1% (active); in [14], -16.2% (active); in [15], -32.1% (active); in [16] it was -48.9% (active); in [17], -36.3% (active). Further, the growth in assay [18] is -90% (active).
In the case of `CC(=O)/C(C)=N\OC(=O)Nc1ccccc1`, the growth in assay [1] was 93.8%; in [2] it was 104%; in [3] it was 101%; in assay [4] it was 94.8%; in [5] it was 107%; in assay [6], 98.3%. Moreover, the growth in [7] is 103%; in assay [8] it was 100%; in assay [9] it was 96.4%; in assay [10], 104%; in assay [11] it was 98.4%; in [19], 104%. Moreover, the growth was 99.3% in assay [12]; 125% in assay [13]; 101% in assay [14]; 101% in assay [15]; 95.3% in assay [16]; 98.7% in assay [17]. Also, the growth in [18] is 101%.
